Screening data deposited in PubChem by National Center for Advancing Translational Sciences (NCATS).
mIDH1 inhibitor: blocks human mutant IDH1 R132H enzyme | Potency, µM (titrated, usually from 76.6 µM), most hits filed as inhibitors | 0.093% of 390,000 active | AID 602179 | O75874 | IDH1-R132H enzyme, NADPH consumption, diaphorase/resazurin fluorescence; also: nearly all actives have a fitted effect of over 65% in size
Target sequence (O75874 whole entry R132H, stated change not applied): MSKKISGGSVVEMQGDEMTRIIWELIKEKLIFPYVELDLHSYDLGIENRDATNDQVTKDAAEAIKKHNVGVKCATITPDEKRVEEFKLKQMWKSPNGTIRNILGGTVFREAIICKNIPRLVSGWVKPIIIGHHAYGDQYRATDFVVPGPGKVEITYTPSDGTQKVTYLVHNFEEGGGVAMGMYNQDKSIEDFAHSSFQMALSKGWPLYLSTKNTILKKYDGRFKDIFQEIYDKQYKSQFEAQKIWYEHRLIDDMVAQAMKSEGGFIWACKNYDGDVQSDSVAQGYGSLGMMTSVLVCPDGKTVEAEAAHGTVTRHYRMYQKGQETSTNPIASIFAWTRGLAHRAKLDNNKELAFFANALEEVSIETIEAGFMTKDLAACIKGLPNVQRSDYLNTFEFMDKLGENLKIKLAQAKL
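IDH1-R132H (0.5 ug/mL dispensed) in pH 7.5 Tris buffer was preincubated 30 min with compound, then given a substrate mix of 0.016 mM NADPH and 2 mM alpha-KG for 80 min at room temperature; remaining NADPH was read by diaphorase/resazurin fluorescence.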
Tb PGK inh: T. brucei PGK inhibition; P07378; Potency, µM (series often up to 57.5 µM), usual class: inhibitors; 0.043% of 380,000 active; PGK/GAPDH coupled, Kinase-Glo luminescence, 60 min; also: nearly all actives have a fitted effect of over 60% in size
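Luminescent ATP detection (Kinase-Glo Plus) follows a 60-minute room-temperature incubation, with wells lacking PGK as controls. Buffer: 100 mM TEA (pH 7.6), 5 mM MgCl2, 0.01% Tween-20. Coupling enzyme GAPDH (100 nM final) supplies unstable 1,3-BPG in-well.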
Pin1 inh: blocks the human prolyl isomerase Pin1. Q13526. Pin1 FP peptide displacement, HiFluor488, 10 min. Potency, µM (series often up to 115 µM), actives largely listed as inhibitors. 0.009% of 390,000 active. AID 504891; active = well fitted inhibition curve with a large enough effect in the polarisation, with a control signal flat, not every such curve was filed as active; inconclusive = small, poorly fitted or top-dose-only effect, or effect the other way, or a change in a side signal; inactive = no such curve, though single readings can be large or run the other way; the % refers to the polarisation
GLS inh: inhibitors of human glutaminase (GLS) | O94925 | GLS enzymatic activity, qHTS titration | Potency, µM (top dose mostly 45.5 µM), usual class: inhibitors | 0.21% of 410,000 active
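Enzyme dispensed in phosphate buffer (45 mM, pH 8.2, 0.02% Tween-20), compounds pinned in, then 1 mM L-glutamine solution and the glutamate oxidase–HRP–Amplex Red mix added; fluorescence read immediately and again after 30 min at room temperature.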
Large screens that a line does not name were inactive; ! = not confirmed by another sample. Sampled rows, rich in hits. Any-hit rate of the full collection: about 0.33%. Unless noted, calls follow the shape of the dose curve; as a rule, active = well fitted curve in the direction sought with a large enough effect; inconclusive = small, poorly fitted or top-dose-only effect, or another doubt; inactive = no such curve, though single readings can be large; an effect the other way counts as inactive or inconclusive.

CCOc1cc(C=C2C(=O)NC(=S)NC2=O)ccc1O	none
CC(=O)c1ccc2c(c1)C1C(Cl)C(Sc3ccccc3[N+](=O)[O-])CC1C(C(=O)O)N2 (stereo not given)	mIDH1 inhibitor inconclusive, Tb PGK inh inconclusive, Pin1 inh inconclusive
O=C(O)c1cc(O)c(O)c(O)c1	GLS inh 10µM (no result: mIDH1 inhibitor, Tb PGK inh, Pin1 inh)
CCC(N)CCc1c[nH]c2ccccc12 (stereo not given)	none (no result: mIDH1 inhibitor, Tb PGK inh, Pin1 inh)
O=C1NC(=S)N(c2ccccc2)C(=O)/C1=C/c1ccco1	Tb PGK inh 7.94µM, Pin1 inh inconclusive, GLS inh inconclusive
CC12CCC(=O)CC1CCC1C2CCC2(C)C1CCC2(C)O (stereo not given)	none (no result: mIDH1 inhibitor, Tb PGK inh, Pin1 inh)
COc1cc(C=C2C(=O)NC(=O)NC2=O)ccc1OCc1ccc([N+](=O)[O-])cc1	GLS inh inconclusive
Cc1[nH]n(-c2ccccc2)c(=O)c1C(c1cccc([N+](=O)[O-])c1O)c1c(C)[nH]n(-c2ccccc2)c1=O	GLS inh 10µM
Nc1cccc2c(O)cccc12	GLS inh 12.6µM
C[C@H]1[C@@H]2Cc3ccc(O)cc3[C@]1(C)CCN2CCc1ccccc1	none (no result: mIDH1 inhibitor, Tb PGK inh, Pin1 inh)
COc1cc(/C=C(/C)[N+](=O)[O-])ccc1OCc1ccccc1Cl	mIDH1 inhibitor 46.5µM
COc1ccc(CCN)cc1O	none
CCN1/C(=C\C=C\C2=[N+](CC)c3ccccc3C2(C)C)C(C)(C)c2ccccc21	mIDH1 inhibitor 35.5µM, Tb PGK inh inconclusive, Pin1 inh inconclusive, GLS inh inconclusive
Cc1ccc(NC(=O)Nc2cc3c(cc2N2CCCCC2)n(C)c(=O)n3C)cc1Cl	mIDH1 inhibitor 28.2µM
CN(C)C1C(=O)C(C(N)=O)C(=O)C2(O)C(=O)C3C(=O)c4c(O)cccc4C(C)(O)C3C(O)C12 (stereo not given)	GLS inh 6.31µM (no result: mIDH1 inhibitor, Tb PGK inh, Pin1 inh)
CCOc1cccc(N2C(=O)/C(=C/c3ccco3)C(=O)NC2=S)c1	Tb PGK inh inconclusive, GLS inh inconclusive
O=C(O)c1cccc2c1NC(C(=O)O)C1CC(Sc3ccccc3[N+](=O)[O-])C(Cl)C21 (stereo not given)	Tb PGK inh 11.2µM, GLS inh 7.08µM (no result: Pin1 inh)
Cc1ccccc1N1C(=O)NC(=O)/C(=C\c2ccc3c(c2)CCCN3Cc2ccccc2)C1=O	mIDH1 inhibitor 52.1µM, Pin1 inh inconclusive, GLS inh inconclusive
Cc1ccc2c(c1)[C@]13CCCC[C@@H]1[C@@H](C2)N(C)CC3	none (no result: mIDH1 inhibitor, Tb PGK inh, Pin1 inh)
C[C@@H]1[C@H](O)[C@@H](C)C=CC=CCCC=CC=CC=CC=C[C@H](O[C@H]2O[C@@H](C)[C@H](O)[C@@H](N)[C@@H]2O)CC2O[C@](O)(C[C@@H](O)[C@H](O)CC[C@@H](O)C[C@@H](O)C[C@@H](O)CC(=O)O[C@H]1C)C[C@H](O)[C@H]2C(=O)O	none (no result: mIDH1 inhibitor, Tb PGK inh, Pin1 inh)
COc1cccc2c1C(=O)c1c(O)c3c(c(O)c1C2=O)C[C@@](O)(C(=O)CO)C[C@@H]3O[C@H]1C[C@H](N)[C@H](OC2CCCCO2)[C@H](C)O1 (stereo not given in full)	GLS inh 15.8µM (no result: mIDH1 inhibitor, Tb PGK inh, Pin1 inh)
C[N+]1(CCF)[C@@H]2CC[C@@H]1CC(OC(=O)C(O)(c1ccccc1)c1ccccc1)C2 (stereo not given in full)	none (no result: mIDH1 inhibitor, Tb PGK inh, Pin1 inh)
Cc1c(N)nc([C@@H](CC(N)=O)NC[C@H](N)C(N)=O)nc1C(=O)N[C@H](C(=O)N[C@H](C)[C@H](O)[C@H](C)C(=O)N[C@@H](C(=O)NCCc1nc(-c2nc(C(=O)NCCC[S+](C)C)cs2)cs1)[C@H](C)O)[C@H](O[C@@H]1O[C@@H](CO)[C@@H](O)[C@H](O)[C@@H]1O[C@H]1O[C@H](CO)[C@H](O)[C@H](OC(N)=O)[C@@H]1O)c1cnc[nH]1	none (no result: mIDH1 inhibitor, Tb PGK inh, Pin1 inh)
CCCCCc1cc(O)c2c(c1)OC(C)(C)c1ccc(C)cc1-2	none (no result: mIDH1 inhibitor, Tb PGK inh, Pin1 inh)
CCN1C(=O)C(=C/C=C/c2ccco2)C(=O)N(CC)C1=S	Tb PGK inh inconclusive, Pin1 inh inconclusive, GLS inh 7.08µM
CN(C)[C@@H]1C(=O)C(C(N)=O)=C(O)[C@@]2(O)C(=O)C3=C(O)c4c(O)cccc4[C@@](C)(O)C3C[C@@H]12 (stereo not given in full)	none
O=C1NC(=S)NC(=O)C1=Cc1ccc2c(c1)CCN2CCCCl	Tb PGK inh inconclusive, GLS inh 10µM (no result: Pin1 inh)
Nc1cccc2c(N)cccc12	none (no result: mIDH1 inhibitor, Tb PGK inh, Pin1 inh)
CN(C)[C@@H]1C(=O)C(C(N)=O)=C(O)[C@@]2(O)C(=O)C3=C(O)c4c(O)cccc4[C@@](C)(O)[C@H]3[C@H](O)[C@@H]12	Tb PGK inh inconclusive, Pin1 inh inconclusive, GLS inh 7.08µM
NCCc1cc(O)c(O)cc1O	Pin1 inh inconclusive, GLS inh 10µM!
